The values that follow come from PubChem BioAssay AID652040 (Broad Institute, 2013).

Results with a measured potency or affinity are listed apart. Values without a mark were called inactive. Calls of active or inactive are those of the source.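 The calls were made as follows: active = falling luciferase signal whose fitted half-maximal concentration is at most twice the top tested dose; inconclusive = flat inhibition between 30 and 70% or a poor curve fit; inactive = the rest.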

This assay is described as follows: off-target signal loss in HeLa-CEM21 co-culture – HeLa F-luc CTL cells, cherry-picked, counter-screen for HIV-1 Env fusion inhibitor project, dose response (AID 652040).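 Also: 0% = median of neutral control wells and -100% = doxycycline 40 µg/mL wells; more negative values mean stronger loss of luciferase signal.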 To be noted: HeLa-F-luc CTL cells with CEM21, firefly luciferase counterscreen; series mostly up to 35 µM.
Regarding `Nc1ccn([C@@H]2O[C@H](C(=O)NCc3ccc4c(c3)OCO4)[C@@H](O)[C@H]2O)c(=O)n1`, the result was inactive. The same measure, in the same setting: the result for `Cc1oc(-c2ccc(Cl)cc2)nc1CN1CCCC(C(=O)NCc2cccnc2)C1` (stereo not given) reads “inactive”. In the case of `COc1ccc(S(=O)(=O)NNC(=O)C2Cc3c(ccc4ccccc34)O2)cc1` (stereo not given), the result was inactive.

As to `CCN1C(=O)[C@H]2[C@@H](c3ccc(C(F)(F)F)cc3)N[C@]3(CCCN(Cc4ccccc4)C3=O)[C@H]2C1=O`, the molecule was called inactive.

Take `CCCCOc1ccc(S(=O)(=O)Nc2cccnc2)cc1`: the outcome was inactive. Take `COc1ccc(CCCC(=O)NCCc2ccccc2)c(C)c1`: the outcome was inactive. The same measure, in the same setting: in the case of `COc1ccc(-c2cn3c(C)c(C(=O)Nc4cccc(NC(C)=O)c4)sc3n2)cc1` it was “inactive”. On the same count and under the same terms, in the case of `COc1ccc(NC(=O)CN2CCC(C(N)=O)(N3CCCCC3)CC2)cc1` it was “inactive”; in that of `C[C@@H]1CN([C@H](C)CO)S(=O)(=O)c2ccc(C#Cc3cccc(F)c3)cc2O[C@@H]1CN(C)C(=O)CN1CCOCC1`, “inactive”. In the case of `COc1ccccc1Oc1ccc(S(=O)(=O)NCc2ccccn2)cc1`, the call was inactive. In the case of `Cc1cc(N2CCN(c3nc4ccccc4s3)CC2)n2ncnc2n1`, the molecule was called inactive. The same measure, in the same setting: in the case of `COc1cc(CSc2nnnn2-c2ccc(C)cc2)cc(OC)c1OC` it was “inactive”. As to `Cc1ccccc1OCCCCn1cnc2ccccc21`, the molecule was classed as inactive. Turning to `O=C(COc1ccc(-n2cnnn2)cc1)Nc1ccc(F)c(F)c1`, the molecule was classed as inactive.

As for `CC1Cc2cc(-c3csc(NC(=O)Cc4cccs4)n3)ccc2N1S(C)(=O)=O` (stereo not given), the molecule was classed as inactive. Take `Cc1cc(Nc2cccc(C(F)(F)F)c2)cc(=O)n1-c1cccc(C(F)(F)F)c1`: the call was inactive.

Take `O=C(Nc1ccc(Cl)cc1)C1CCCN(C2=NS(=O)(=O)c3ccccc32)C1` (stereo not given): the outcome was inactive. Same read-out and setting: the result for `Cc1onc(-c2ccccc2)c1C(=O)NC(=S)NNC(=O)c1ccc(O)cc1` reads “inactive”. The same measure, in the same setting: in the case of `CC1(C(=O)NCc2ccc3c(c2)OCO3)CCN1Cc1csc2ccccc12` (stereo not given) it was “inactive”.

`COc1ccc(-c2nnc(Nc3nc4c(OC)cccc4s3)o2)cc1`: the outcome was inactive.

On to `O=c1c2ccccc2nnn1CSc1nnc(COc2ccc(Cl)cc2)n1Cc1ccco1`, for which the call was inactive. Same read-out and setting: the result for `COc1ccc(C(=O)Nc2nc(-c3ccc(S(=O)(=O)N4CCOCC4)cc3)cs2)cc1` reads “inactive”. Still for that read-out and setting: the result for `Cn1c(C(=O)N2CCN(c3nc4ccccc4s3)CC2)cc2sccc21` reads “inactive”; that for `COc1ccc(NS(=O)(=O)c2cccc(C(=O)NNC(=O)CNC(=O)c3ccc(C)cc3)c2)cc1`, “inactive”; that for `COc1ccccc1-c1c(-c2ccc(O)cc2O)n[nH]c1C(F)(F)F`, “inactive”. Still for that read-out and setting: the result for `COC(=O)[C@@]1(Cc2ccc(F)cc2)[C@H]2c3cc(C(=O)N(C)C)n(CCO)c3C[C@H]2CN1C(=O)c1ccccc1` reads “inactive”; that for `Cc1ccc(-n2nnnc2-c2cnn(-c3ccc(F)cc3)c2C(F)(F)F)cc1`, “inactive”. Turning to `CC(C)(C)c1ccc(-c2noc(CCC(=O)NCC3CCCO3)n2)cc1` (stereo not given), the result was inactive. The same measure, in the same setting: the result for `O=C(N/N=C/c1ccc(-n2ccnc2)cc1)c1cccs1` reads “inactive”. In the case of `COC(=O)[C@]12CCCCC=C1N(Cc1ccco1)C(=O)[C@H](CC(=O)NCCc1ccccc1OC)C2`, the call was inactive. For `COc1ccc(OCC(=O)Nc2ccccc2N2CCCCC2)cc1`, the molecule was classed as inactive. As to `COc1ccccc1S(=O)(=O)n1cc(Cc2ccccc2)c(N)n1`, the call was inactive.

As for `CCC(=O)N(C)C(c1ccccc1Cl)c1nnnn1-c1c(C)cccc1C` (stereo not given), the outcome was inactive. Still for that read-out and setting: in the case of `Cc1ccc2[nH]c3c(N4CCN(Cc5ccccc5)CC4)ncnc3c2c1` it was “inactive”. Regarding `COc1ccc(/C(C)=N/NC(=O)c2cccc(S(=O)(=O)N3CCCC3)c2)c(O)c1`, the activity change, negative = inhibition was 27.9% [at 8 µM]. Consider `CC(C)CNS(=O)(=O)c1ccc(CCC(=O)N2CCN(Cc3ccc4c(c3)OCO4)CC2)cc1`, for which the molecule was called inactive. For the molecule `CCc1ccc(Nc2n[n+](-c3ccccc3)c(-c3c(Cl)cccc3Cl)s2)cc1`, the call was inactive. For `Cc1ccc(Cn2nnnc2CN2CCC(c3nc4ccc(Cl)cc4[nH]3)CC2)cc1`, the molecule was called inactive. In the case of `Fc1ccc(-n2nnnc2-c2cnc(-c3cccs3)nc2C(F)(F)F)cc1`, the result was inactive.

As for `Cc1cc(C(=O)N2CCC(C(=O)O)CC2)c(C(F)(F)F)o1`, the outcome was inactive.
